MITF primary: MITF inhibitors, primary screen, biochemical, AlphaScreen, human; 650,000 tested, 0.91% active; inhibition, % at 2.6 µM; AlphaScreen MITF homodimerization, bead proximity signal; in the data active = inhibition above about 50%;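 also: 0% = vehicle wells with protein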
FBW7 activator: FBW7 E3 ligase activators, primary screen, biochemical, AlphaScreen, human | AID 1259310, 2017 | 650,000 tested, 0.13% active | AlphaScreen FBW7–phospho-cyclin E peptide binding, activator screen | normalized activity (activation), % at 26.1 µM; in the data active = normalized activity above about 1.9%;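 also: purified mutant Fbw7 with reduced substrate affinity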
Target sequence (Q969H0 whole entry, looked up): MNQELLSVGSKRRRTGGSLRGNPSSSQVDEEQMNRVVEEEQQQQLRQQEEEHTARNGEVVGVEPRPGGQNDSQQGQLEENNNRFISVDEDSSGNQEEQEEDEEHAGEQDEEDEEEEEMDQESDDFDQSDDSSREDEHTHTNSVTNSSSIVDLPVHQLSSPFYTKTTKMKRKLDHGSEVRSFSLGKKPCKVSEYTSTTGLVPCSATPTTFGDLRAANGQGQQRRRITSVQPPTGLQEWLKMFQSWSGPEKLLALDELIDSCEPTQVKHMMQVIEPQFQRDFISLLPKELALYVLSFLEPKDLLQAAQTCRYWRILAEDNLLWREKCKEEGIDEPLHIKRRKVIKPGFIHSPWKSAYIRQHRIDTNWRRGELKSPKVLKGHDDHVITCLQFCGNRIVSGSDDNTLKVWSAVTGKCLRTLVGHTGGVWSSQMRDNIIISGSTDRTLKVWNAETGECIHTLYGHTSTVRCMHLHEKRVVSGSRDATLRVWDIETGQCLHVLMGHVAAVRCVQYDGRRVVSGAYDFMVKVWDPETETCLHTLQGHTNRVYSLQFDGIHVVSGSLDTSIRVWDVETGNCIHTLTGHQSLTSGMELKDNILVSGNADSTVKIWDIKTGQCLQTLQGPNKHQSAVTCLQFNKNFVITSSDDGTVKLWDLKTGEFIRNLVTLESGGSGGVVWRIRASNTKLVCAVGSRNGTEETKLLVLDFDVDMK
GPR151 activ: activators of human GPR151, primary screen, cell-based, PathHunter beta-arrestin, luminescence; G-protein coupled receptor 151 (Homo sapiens), Q8TDV0; PathHunter beta-arrestin GPR151 cells; activation, % at 11.2 µM; 650,000 tested, 1% active; in the data active = activation above about 4.9%;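 also: 0% = median of compound wells and 100% = cells with positive control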
TEAD-YAP block: TEAD-YAP interaction inhibition, primary screen, TEAD-YAP interaction inhibitor project, luminescence, HEK-TIYL cells; TEAD-Gal4/YAP UAS-luciferase luminescence; inhibition, % at 9.12 µM; 640,000 tested, 1.4% active; AID 1259422, 2018; in the data active = inhibition above about 32%;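 also: 0% = median of test compound wells and 100% = reference inhibitor wells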
GPR151 conf act: GPR151 activators, triplicate retest, confirmation, cell-based, PathHunter beta-arrestin, luminescence | shares compounds with GPR151 activ | GPR151 PathHunter beta-arrestin cells, 90 min; % of EA-reagent control over plate median | activation, % at 11.2 µM | 6,700 tested, under 10 active | AID 1508609, 2020;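 active = mean percent activation across replicates above the confirmation screen cutoff of 4.91%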
GPR119 ag: GPR119 activators in beta-arrestin cells, counter-screen for GPR151 activator project, cell-based, PathHunter beta-arrestin, luminescence, triplicate | 90 min; 0 = compound-well median, 100 = enzyme-acceptor control | 6,700 tested, 0.3% active | activation, % at 11.2 µM | shares compounds with GPR151 activ | AID 1508611, 2020;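 active = mean percent activation in the counterscreen above 29.09%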;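 also: counterscreen on off-target GPR119 to flag nonselective hits from the GPR151 activator screen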
An asterisk follows results filed as active; x = no result given; ! = a repeat was not active. Only some compounds are listed: those with a hit (about 3.5% of all), similar ones and a draw of the others.

SMILES	MITF primary	FBW7 activator	GPR151 activ	TEAD-YAP block	GPR151 conf act	GPR119 ag
CNC(=O)/C(=C/c1cccc([N+](=O)[O-])c1)NC(=O)c1ccc(C(C)(C)C)cc1	3	0	6.0*	1	0	-3
OCC1CCN(C2CCCN(Cc3ccc4nonc4c3)C2)CC1 (configuration not stated)	0	0	5.9*	-4	0	-9
Cc1cc(C)cc(NS(=O)(=O)c2ccc3c(c2)OCC(=O)N3)c1	-8	0	1	-12	x	x
COCC(=O)Nc1nc2ccc(OC)cc2s1	4	0	8.6*	-53	-2	-11
N[C@@H]1CONC1=O	-12	0	6.7*!	-6	0	-7
COc1cccc(/C=C2\N=C(c3ccc(Br)cc3)OC2=O)c1	-6	0	1	-2	x	x
O=C(Cc1ccsc1)N1CCC(N2CCC(C(=O)N3CCOCC3)CC2)CC1	-3	0	1	8	x	x
CCOc1ccc2ccc(OCC)c(C=C3C(=O)NC(=O)NC3=O)c2c1	18	0	-1	-30	x	x
COc1cccc(/C=N/NC(=O)Cc2cc(=O)[nH][nH]2)c1OC	11	0	1	9	x	x
Cc1ccc(N(CC(=O)Nc2cccc(Cl)c2C)S(C)(=O)=O)cc1C	-18	0	5.3*	2	0	6
COc1ccc(Cl)cc1/C=C/c1[nH]c(=O)[nH]c(=O)c1[N+](=O)[O-]	-19	0	7.3*	5	2	24
CCOCC(=O)Nc1ccc(-c2cn3nc(OC)ccc3n2)cc1	9	0	-3	4	x	x
C=CCOC(=O)COc1cc2oc(=O)cc(CC)c2cc1Cl	2	0	-1	3	x	x
COc1ccc(S(=O)(=O)Cc2ccccc2)cc1N	2	0	1	-10	x	x
O=C(/C=C/c1ccc(-c2ccc(Br)cc2)o1)N1CCOCC1	0	0	5.4*	-45	0	-4
CCN(CC)C(=O)c1sc(N)c(C(=O)OC(C)C)c1C	12	0	16*	0	0	3
COc1ccc(C(=O)NC2CC2)cc1OC1CCN(C2Cc3ccccc3C2)CC1	4	0	11*	-23	0	-1
O=C(NCCCNCCCNC(=O)/C(=N/O)c1ccccc1)/C(=N/O)c1ccccc1	10	0	5.4*	-6	0	4
O=C(NCCc1c[nH]c2ccccc12)C(c1ccccc1)N1Cc2ccccc2C1=O (configuration not stated)	10	0	5.2*	0	0	-8
O=C(CSc1nnc(-c2ccc(Br)cc2)o1)NC1CCCC1	4	0	8.1*	3	0	1
Cc1sc(N=C(N)N)nc1-c1ccc2c(c1)CCN2C(=O)C1CCCCC1	6	0	5.1*	5	0	-1
O=C(CCCn1c(=S)[nH]c2ccccc2c1=O)Nc1cccc2c1CCCC2	1	0	5.5*	-5	0	12
CCOC(=O)C1=C(C)NC2=C(C(=O)CCC2)C1c1cc(Br)c(O)c(OC)c1 (configuration not stated)	-5	0	-1	8	x	x
Brc1cccc(CNCc2cccnc2)c1	16	0	1	4	x	x
CCC(C(=O)OC)n1cnc2scc(-c3cccc([N+](=O)[O-])c3)c2c1=O (configuration not stated)	1	0	15*	-11	1	8
SMILES	MITF primary	FBW7 activator	GPR151 activ	TEAD-YAP block	GPR151 conf act	GPR119 ag
Cc1cc(C)cc(CN2CCN(c3ccc4c(c3)OCO4)C2=O)c1	13	0	-1	-10	x	x
Nc1cc(=O)[nH]c(SCc2cn3ccccc3n2)n1	-4	0	5.4*	0	0	-5
CCN1C(=O)C(O)(CC(=O)c2ccc(Cl)s2)c2cc(Br)ccc21 (configuration not stated)	-1	0	0	7	x	x
CCCn1c(SCC(=O)NC(C)(C)C)nnc1-c1ccccn1	18	0	0	5	x	x
O=c1c(-c2ccccc2)c(N2CCN(c3ccccc3F)CC2)c1=O	2	0	0	-8	x	x
COc1ccccc1NC(=O)COc1ccc(Br)cc1C=O	8	0	-1	2	x	x
CC(C)(C)c1ccc(OCC(O)CNC2CCCC2)cc1 (configuration not stated)	-7	0	12*	-2	0	15
Cc1nc2cc(NCc3ccc(N(C)C)cc3)ccc2n1C	1	-1	0	7	x	x
CC12CCc3ccccc3C1(C)OC(=O)O2 (configuration not stated)	5	0	-1	12	x	x
c1ccc(-n2nnnc2CSc2nc3ccccc3o2)cc1	-6	0	6.6*	6	0	2
Nc1ccc(-c2nnn(CC(=O)Nc3ccc(C4CCCCC4)cc3)n2)cc1	-7	0	8.1*	-5	1	12
Nc1nc(NCc2cccc(C(F)(F)F)c2)cc(Nc2ccncc2)n1	-12	0	4.9*	9	0	-1
C(=N\n1cnnc1)/c1ccc2c(c1)OCCO2	14	0	12*	-8	0	-6
O=C(NNC(=O)c1cc2ccccc2oc1=O)c1cccc(I)c1	7	0	-2	-1	x	x
C=CCOc1ccccc1CN1CCc2nncn2CC1	5	0	7.4*	-3	0	4
